This note sets out measurements from PubChem BioAssay (NCI).

Structures are written as SMILES. This is part of a sample that, as a whole, favours compounds with a hit. Of some 79,000 tested, about 15% had one in any assay. Values without a mark were called inactive. Calls of active or inactive are those of the source. No stated cut-off is given here; in the data, active means growth inhibition above about 70%; inactive means the rest.

Assay [1] is described as follows: NCI Yeast Anticancer Drug Screen. Data for the rad50 strain (AID 155).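 Further: 0% = growth of vehicle-only cultures of the same strain.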 As to conditions: S. cerevisiae rad50 strain growth inhibition; at 50.0 µM; active compounds read high. A digest of the protocol:
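DNA repair mutant yeast, compound exposure, growth read-out; inhibition is taken relative to vehicle.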

Assay [2] in a line: NCI Yeast Anticancer Drug Screen. Data for the mec2-1 strain (AID 157). The settings on record: S. cerevisiae mec2-1 strain, at 50.0 µM, active compounds read high. A digest of the protocol:
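Strain: mec2-1 (DNA repair/cell cycle alteration). Compound exposure, then growth measured; inhibition expressed relative to vehicle.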

The nature of assay [3]: NCI Yeast Anticancer Drug Screen. Data for the sgs1 mgt1 strain (AID 161).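 Further: 0% = growth of cultures given vehicle only.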 As to conditions: S. cerevisiae sgs1 mgt1 strain, at 50.0 µM, active compounds read high. In outline:
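Test agents were incubated with a DNA-repair-mutant yeast strain. Growth was then read and compared against vehicle-treated controls.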

Assay [4] in a line: NCI Yeast Anticancer Drug Screen. Data for the cln2 rad14 strain (AID 165).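 Further: 0% = growth equal to vehicle treated cultures.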 The settings on record: S. cerevisiae cln2 rad14 strain, at 50.0 µM, active compounds read high. In outline:
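Compounds are applied to the cln2 rad14 yeast strain, and growth is then compared with that of vehicle-treated cultures to give inhibition.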

Assay [5] can be described thus: NCI Yeast Anticancer Drug Screen. Data for the bub3 strain (AID 167). The settings on record: S. cerevisiae bub3 mutant strain, at 50.0 µM, active compounds read high. A digest of the protocol:
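In this screen, a yeast mutant lacking normal mitotic checkpoint function is challenged with compound. Relative growth versus vehicle gives the inhibition value.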

Assay [6] can be described thus: NCI Yeast Anticancer Drug Screen. Data for the mlh1 rad18 strain (AID 175). As to conditions: S. cerevisiae mlh1 rad18 strain growth inhibition; at 50.0 µM; active compounds read high. A digest of the protocol:
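Read-out is yeast growth inhibition, calculated against vehicle-only controls. The compound was applied to a strain engineered with DNA damage repair alterations.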

Regarding `O=C1CC[C@H](NC(=O)Cc2ccccc2)C(=O)N1`, the growth inhibition in assay [1] was -11.8%; in assay [2], -6.55%; in assay [3] it was -14.4%; in assay [4], 6.35%; in assay [5] it was -11.9%; in assay [6], -13.6%.
Consider `Cc1ccc(Nc2ncnc3c2cnn3-c2ccccc2)cc1`, for which the growth inhibition was 9.7% in assay [1]; 12.2% in assay [2]; 43.5% in assay [3]; -24.1% in assay [4]; -2.35% in assay [5]; 8.05% in assay [6].
Turning to `COc1ccc2nc(C)cc(N=[N+]=[N-])c2c1`, the growth inhibition in assay [1] was -34.6%; in assay [2], 1.45%; in assay [3] it was -16.5%; in assay [4], -46.5%; in assay [5] it was 8.55%; in assay [6], 10.6%.
With `O=C(O)[C@H](CSSC[C@@H](C(=O)O)N1C(=O)c2ccccc2C1=O)N1C(=O)c2ccccc2C1=O`, the growth inhibition in assay [1] was 20.3%; in assay [2], -6.4%; in assay [3] it was -4.85%; in assay [4] it was 31.4%; in assay [5], 2.8%; in assay [6] it was -4.4%.
For the molecule `Cn1nnc2c(C(N)=S)ncn2c1=O`, the growth inhibition in assay [1] was 30.1%; in assay [2], 11%; in assay [3], 10.7%; in assay [4], 19.6%; in assay [5], 17.9%; in assay [6], 22%.
In the case of `Nc1nc[n+](Cc2ccccc2)c2ncn(Cc3ccccc3)c12`, the growth inhibition in assay [1] was -5.6%; in assay [2] it was -23.6%; in assay [3] it was -11.2%; in assay [4], -9.25%; in assay [5], -14.7%; in assay [6], 3.5%.
`O=C(O)/C(=C(\CO)c1ccccc1)c1ccccc1`: the growth inhibition in assay [1] is 7.15%; in assay [2], 9.25%; in assay [3], 11%; in assay [4], 24.4%; in assay [5] it was 3.25%; in assay [6], 26.7%.
For `COc1cc(CCl)c(OC)cc1Cl`, the growth inhibition is 8.6% in assay [1]; 0.9% in assay [2]; -1.4% in assay [3]; -35.6% in assay [4]; 13.6% in assay [5]; -28.4% in assay [6].
For the molecule `Oc1ccc(C2=NNC(c3ccc(O)cc3)=NN2)cc1`, the growth inhibition in assay [1] was 12.7%; in assay [2], 11.9%; in assay [3], 17%; in assay [4], 21.1%; in assay [5], 12.8%; in assay [6], 10.1%.
`Cn1nnc(/C(N)=N/N=C/c2ccccc2)n1`: the growth inhibition was 1.95% in assay [1]; -10.8% in assay [2]; -1.55% in assay [3]; -22.2% in assay [4]; -12.6% in assay [5]; -15.4% in assay [6].
Take `CC(=O)Nc1nc(C)c(S(=O)(=O)Cl)s1`: the growth inhibition in assay [1] was 27.5%; in assay [2] it was 10.4%; in assay [3], 33%; in assay [4] it was 23.2%; in assay [5], 14.8%; in assay [6] it was 19.6%.
As to `Oc1cc2cc(-c3ccccc3)[nH]c2c2ccccc12`, the growth inhibition in assay [1] was -11.1%; in assay [2] it was -5.25%; in assay [3], -1.3%; in assay [4] it was 18.8%; in assay [5], -2.1%; in assay [6], 1.3%.
For the molecule `C=CC1(c2ccc3ccccc3c2)OCC(CC)(CC)CO1`, the growth inhibition was -18.1% in assay [1]; 7.15% in assay [2]; -3.6% in assay [3]; -4.7% in assay [4]; 7.75% in assay [5]; 21.5% in assay [6].
Turning to `COc1ccc(CC#N)cc1OC`, the growth inhibition was 6.5% in assay [1]; -8.3% in assay [2]; -5.6% in assay [3]; -54.8% in assay [4]; -31.4% in assay [5]; -5.2% in assay [6].
As to `C/C(=N\O)c1sc(-n2nc(-c3ccccc3)cc2-c2ccccc2)nc1C`, the growth inhibition was 13.7% in assay [1]; 4.2% in assay [2]; 37.6% in assay [3]; 25.4% in assay [4]; 30.6% in assay [5]; 19.3% in assay [6].
For the molecule `O=C(O)c1ccc2c(c1)C(=O)c1c(c(O)c3ccccc3c1O)C2=O`, the growth inhibition is 9.25% in assay [1]; 6.25% in assay [2]; 9.6% in assay [3]; -11.7% in assay [4]; 12.3% in assay [5]; -8.55% in assay [6].
`CC1CC=CCC1(C(=O)O)C(=O)O` (stereo unspecified): the growth inhibition was 0.6% in assay [1]; 10.1% in assay [2]; -10.2% in assay [3]; -2.05% in assay [4]; -21.6% in assay [5]; -24.1% in assay [6].
`Cc1ccccc1CCOC(=O)c1cc([N+](=O)[O-])cc([N+](=O)[O-])c1`: the growth inhibition is -19% in assay [1]; 2.2% in assay [2]; -10.9% in assay [3]; 4.1% in assay [4]; 5.45% in assay [5]; -16.4% in assay [6].
For the molecule `[O-]c1c2c(nn1-c1ccc(Cl)cc1)c1ccccc1c[n+]2Cc1ccccc1`, the growth inhibition in assay [1] is -6.1%; in assay [2], -20.6%; in assay [3] it was -11.2%; in assay [4], -2.5%; in assay [5] it was 11.4%; in assay [6], -16.2%.
With `CCc1c(C#N)c(=O)[nH]c(=O)n1CCN1CCN(C(=O)NCCCCCCNC(=O)N2CCN(CCn3c(CC)c(C#N)c(=O)[nH]c3=O)CC2)CC1`, the growth inhibition in assay [1] is 4.6%; in assay [2], 2.55%; in assay [3], -14.4%; in assay [4], -23.6%; in assay [5], 2.7%; in assay [6], -26.1%.
As to `CCCCN(CCCC)CCC(O)c1cc(-c2ccc(Cl)c(Cl)c2)nc2c(Cl)cc(Cl)cc12` (stereo unspecified), the growth inhibition in assay [1] was 96.4% (active); in assay [2] it was 95.5% (active); in assay [3] it was 6.85%; in assay [4], 97.2% (active); in assay [5], 90.3% (active); in assay [6], 74.8% (active).
